Structures can show the parent of a compound that is named as a salt.
Legend:
Settings in all cases: incubation time: 27 h, anaerobic, 37 °C;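 for the amine columns active = adjusted P below 0.05 in both replicates with a change the same way and a mean fold change under 0.8 or over 1.25; inactive = the rest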
[1] = tested on: Clostridium sporogenes DSM 1664; test: growth (OD595) fold change vs plate DMSO controls (fold change (ratio)); higher = more growth
Method in brief: (§1)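 Each value is the mean of 2 biological replicates, and fold changes above 1.5 were set to NA. The underlying readings were taken at 595 nm from shaken anaerobic mGAM cultures in 96-well plates after 27 h at 37 °C. They were blank-subtracted, corrected for compound background using 20 µM compound solutions in water, and converted to OD with a calibration factor of 5. Growth is the fold change relative to the median of the plate DMSO controls.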

[2] = tested on: Escherichia coli IAI1; test: as above
Method in brief: as §1

[3] = tested on: Klebsiella aerogenes DSM 30053; test: as above
Method in brief: as §1

[4] = tested on: Ruminococcus gnavus DSM 108212; test: as above
Method in brief: as §1

[5] = tested on: Klebsiella aerogenes DSM 30053; test: fold change of Histamine concentration vs plate DMSO controls (fold change (ratio)); higher = more amine produced, active = hit call of the paper (significant change in both replicates, either direction)
Method in brief: (§2)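 In 80 µL wells, cultures of four gut bacterial strains in mGAM started at OD 0.1 before a 1:1 dilution and grew anaerobically at 37 °C for 27 h. Compounds were added to 20 µM final, except sweeteners at 50 µM final. After extraction of whole cultures with cold acetonitrile/methanol plus 0.1% formic acid and centrifugation, amines were measured by LC–triple-quadrupole MS in dynamic MRM mode against external calibration curves, with within-batch drift correction. Values give fold change over DMSO controls on the same plate, averaged across 2 biological replicates.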

[6] = tested on: Clostridium sporogenes DSM 1664; test: fold change of Tryptamine concentration vs plate DMSO controls (fold change (ratio)); higher = more amine produced, active = hit call of the paper (significant change in both replicates, either direction)
Method in brief: as §2

[7] = tested on: Ruminococcus gnavus DSM 108212; test: as above
Method in brief: as §2

[8] = tested on: Escherichia coli IAI1; test: fold change of Putrescine concentration vs plate DMSO controls (fold change (ratio)); higher = more amine produced, active = hit call of the paper (significant change in both replicates, either direction)
Method in brief: as §2

[9] = tested on: Klebsiella aerogenes DSM 30053; test: as above
Method in brief: as §2

[10] = tested on: Escherichia coli IAI1; test: fold change of Cadaverine concentration vs plate DMSO controls (fold change (ratio)); higher = more amine produced, active = hit call of the paper (significant change in both replicates, either direction)
Method in brief: as §2

[11] = tested on: Klebsiella aerogenes DSM 30053; test: as above
Method in brief: as §2

[12] = tested on: Ruminococcus gnavus DSM 108212; test: fold change of 2-Phenylethylamine concentration vs plate DMSO controls (fold change (ratio)); higher = more amine produced, active = hit call of the paper (significant change in both replicates, either direction)
Method in brief: as §2

Compound	growth [1]	growth [2]	growth [3]	growth [4]	fold change of Histamine concentration [5]	fold change of Tryptamine concentration [6]	fold change of Tryptamine concentration [7]	fold change of Putrescine concentration [8]	fold change of Putrescine concentration [9]	fold change of Cadaverine concentration [10]	fold change of Cadaverine concentration [11]	fold change of 2-Phenylethylamine concentration [12]
CCCCNc1cc(C(=O)O)cc(S(N)(=O)=O)c1Oc1ccccc1 [Bumetanide] (20 µM)	1.19	1.01	1	0.971	0.994 (inactive)	1.03 (inactive)	1.05 (inactive)	1.04 (inactive)	1.02 (inactive)	1.03 (inactive)	1 (inactive)	1.07 (inactive)
Cc1cc(N)c2ccccc2[n+]1CCCCCCCCCC[n+]1c(C)cc(N)c2ccccc21 [Dequalinium dichloride] (20 µM)	0.993	0.99	1.11	0.565	0.873 (inactive)	0.951 (inactive)	0.896 (inactive)	0.933 (inactive)	1 (inactive)	0.968 (inactive)	1.01 (inactive)	0.921 (inactive)
O=P(O)(O)C(O)(Cc1cccnc1)P(=O)(O)O [Risedronic acid monohydrate] (20 µM)	1.08	1.12	1	0.913	1.05 (inactive)	1.04 (inactive)	1.04 (inactive)	1.2 (inactive)	1.02 (inactive)	0.97 (inactive)	1.01 (inactive)	1.07 (inactive)
CC(=O)Oc1cccc2c1C(=O)c1c(OC(C)=O)cc(C(=O)O)cc1C2=O [Diacerein] (20 µM)	0.926	0.994	0.96	0.904	0.952 (inactive)	1.02 (inactive)	0.905 (inactive)	1.08 (inactive)	0.956 (inactive)	1.02 (inactive)	1 (inactive)	0.916 (inactive)
N[C@@H](Cc1cc(I)c(Oc2cc(I)c(O)c(I)c2)c(I)c1)C(=O)O [(L) Thyroxine] (20 µM)	1.27	0.975	1.01	0.958	1.05 (inactive)	1.27 (inactive)	0.99 (inactive)	1.01 (inactive)	1 (inactive)	1 (inactive)	1.01 (inactive)	1.03 (inactive)
CC1(C)S[C@@H]2[C@H](NC(=O)[C@H](N)c3ccccc3)C(=O)N2[C@H]1C(=O)O [Ampicillin sodium salt] (20 µM)	0.00123	0.943	0.726	0.0281	1.2 (inactive)	0.0126 (active)	0.0802 (active)	0.981 (inactive)	1.02 (inactive)	1.23 (inactive)	1.18 (inactive)	0.0719 (active)
CC(C)COC(=O)OCN1C(=O)CN(CCN2CC(=O)N(COC(=O)OCC(C)C)C(=O)C2)CC1=O [Sobuzoxane] (20 µM)	0.986	0.991	1.03	1.09	1 (inactive)	1.03 (inactive)	1.03 (inactive)	0.986 (inactive)	0.996 (inactive)	0.988 (inactive)	1 (inactive)	1.05 (inactive)
NC(=O)c1cn(Cc2c(F)cccc2F)nn1 [Rufinamide] (20 µM)	0.904	0.974	1.01	0.922	0.998 (inactive)	0.969 (inactive)	1.02 (inactive)	0.999 (inactive)	0.995 (inactive)	0.98 (inactive)	0.985 (inactive)	1.02 (inactive)
COC(=O)[C@H](Cc1ccccc1)NC(=O)[C@H](CC(=O)O)NCCCc1ccc(OC)c(O)c1 [Advantame] (50 µM)	0.941	0.94	0.999	0.968	1 (inactive)	0.973 (inactive)	0.899 (inactive)	0.932 (inactive)	1.02 (inactive)	1.04 (inactive)	0.996 (inactive)	0.9 (inactive)
COc1ccc(-c2noc(CC(=O)O)c2-c2ccc(OC)cc2)cc1 [Mofezolac] (20 µM)	0.876	1.01	1	1.21	1.05 (inactive)	0.988 (inactive)	0.979 (inactive)	1.03 (inactive)	1 (inactive)	0.987 (inactive)	0.993 (inactive)	0.96 (inactive)
COC(=O)CCc1ccc(OCC(O)CNC(C)C)cc1 (stereo not drawn) [Esmolol hydrochloride] (20 µM)	0.978	0.87	0.987	0.947	0.88 (inactive)	0.972 (inactive)	1.1 (inactive)	0.959 (inactive)	0.988 (inactive)	1.09 (inactive)	1.02 (inactive)	1.07 (inactive)
Cc1ccc(C(C)NC(=O)[C@@H](NC(=O)OC(C)C)C(C)C)cc1 (stereo partly drawn) (20 µM)	1.07	1.02	1.04	0.999	1.02 (inactive)	1.02 (inactive)	1.03 (inactive)	0.974 (inactive)	1 (inactive)	1.03 (inactive)	1.02 (inactive)	1.07 (inactive)
c1cnc(N2CCN(Cc3ccc4c(c3)OCO4)CC2)nc1 [Piribedil] (20 µM)	0.986	1	1.07	0.998	0.934 (inactive)	1.18 (inactive)	1.02 (inactive)	1.03 (inactive)	0.971 (inactive)	0.962 (inactive)	0.996 (inactive)	0.991 (inactive)
CC[C@H](c1ccc(O)cc1)[C@@H](CC)c1ccc(O)cc1 [Hexestrol] (20 µM)	0.933	1.03	0.999	0.869	1.06 (inactive)	0.609 (active)	0.789 (active)	1.05 (inactive)	1.01 (inactive)	1.06 (inactive)	0.989 (inactive)	0.749 (inactive)
Cc1ccc(=O)n(-c2ccccc2)c1 [Pirfenidone] (20 µM)	0.978	0.995	0.983	0.984	1.02 (inactive)	1.04 (inactive)	0.978 (inactive)	1.01 (inactive)	1.01 (inactive)	1.01 (inactive)	0.981 (inactive)	0.958 (inactive)
C=CCc1ccc(OC)c(OC)c1 [Methyleugenol] (20 µM)	0.942	1.08	0.993	1.06	0.992 (inactive)	0.986 (inactive)	1.02 (inactive)	1.02 (inactive)	0.921 (inactive)	0.988 (inactive)	1.15 (inactive)	1.02 (inactive)
Nc1ccc(S(=O)(=O)c2ccc(N)cc2)cc1 [Dapsone] (20 µM)	1.06	1.02	0.979	1.2	0.967 (inactive)	1.03 (inactive)	0.982 (inactive)	1.04 (inactive)	0.981 (inactive)	1.02 (inactive)	1 (inactive)	1.04 (inactive)
CN[C@@H]1[C@H](O[C@H]2[C@H](O[C@H]3[C@H](O)[C@@H](O)[C@H](N=C(N)N)[C@@H](O)[C@@H]3N=C(N)N)O[C@@H](C)[C@]2(O)C=O)O[C@@H](CO)[C@H](O)[C@H]1O [Streptomycin sulfate] (20 µM)	0.95	0.989	0.957	1.15	0.988 (inactive)	1.12 (inactive)	1.02 (inactive)	0.983 (inactive)	1 (inactive)	1.03 (inactive)	0.977 (inactive)	0.994 (inactive)
O=C(Nc1ccc([N+](=O)[O-])cc1Cl)c1cc(Cl)ccc1O [Niclosamide] (20 µM)	0.924	1.12	1.1	0.78	0.97 (inactive)	1.02 (inactive)	0.887 (inactive)	1.22 (inactive)	1.03 (inactive)	1.31 (active)	0.992 (inactive)	0.934 (inactive)
CC(C)C(=O)c1c(C(C)C)nn2ccccc12 [Ibudilast] (20 µM)	0.946	0.973	1.02	0.991	1.02 (inactive)	0.996 (inactive)	1.08 (inactive)	1.26 (inactive)	0.984 (inactive)	0.987 (inactive)	0.997 (inactive)	1.09 (inactive)
CC(=O)OCC(=O)[C@@]1(OC(C)=O)[C@@H](C)C[C@H]2[C@@H]3C[C@H](F)C4=CC(=O)C=C[C@]4(C)[C@@]3(F)[C@@H](O)C[C@@]21C [Diflorasone Diacetate] (20 µM)	1.05	0.996	0.978	0.993	1.03 (inactive)	1.03 (inactive)	1.01 (inactive)	0.969 (inactive)	1.01 (inactive)	1.02 (inactive)	0.989 (inactive)	0.978 (inactive)
O=C1NCC2(CCN(CCc3ccccc3)CC2)O1 [Fenspiride hydrochloride] (20 µM)	1.08	0.982	1.05	1.03	0.89 (inactive)	1.02 (inactive)	1.03 (inactive)	0.98 (inactive)	0.973 (inactive)	0.994 (inactive)	1.02 (inactive)	0.988 (inactive)
CC(=O)/N=c1/sc(S(N)(=O)=O)nn1C [Methazolamide] (20 µM)	1.08	1.07	1.01	0.848	0.962 (inactive)	1.02 (inactive)	1.07 (inactive)	0.979 (inactive)	0.981 (inactive)	0.958 (inactive)	0.996 (inactive)	1.12 (inactive)
Cc1nccn1CC1CCc2c(c3ccccc3n2C)C1=O (stereo not drawn) [Ondansetron hydrochloride] (20 µM)	0.937	0.997	0.989	1.08	1.01 (inactive)	1.03 (inactive)	1.01 (inactive)	1.05 (inactive)	0.978 (inactive)	1.01 (inactive)	0.995 (inactive)	1.01 (inactive)

Source: the supplement of paper PMC12494721
